Laboratory results taken from PubChem BioAssay (Tox21).
“And” between values parts separate entries of the source, which are not always exact repeats. Equal values may be shown once. Records with an inconclusive call do not appear. Values without a mark were called inactive. The source made the active and inactive calls. The call rests on the fitted dose curve; in most records, active means well fitted inhibition curve with a large enough effect in the repeat runs; inconclusive means weak or mixed curves, or effect the other way; inactive means no such curve, though single readings can be large or run the other way.

Target: Nuclear receptor ROR-gamma (Homo sapiens) (UniProt P51449)
Test: qHTS assay to identify small molecule antagonists of the retinoid-related orphan receptor gamma (ROR-gamma) signaling pathway (AID 1159521; further: nearly all actives have a fitted effect of over 50% in size; on activity change, negative = inhibition: top concentration of the series differs between compounds)
Conditions: Tet-on RORgamma CHO cells, RORE-luciferase, 16 h; series mostly up to 92.4 µM; activity change, negative = inhibition: at the top concentration
Text: U.S. Tox21 Program National Center for Advancing Translational Sciences [NCATS] NIH Chemical Genomics Center [NCGC] U.S. Environmental Protection Agency [EPA] National Institutes of Environmental Health Sciences [NIEHS] National Toxicology Program [NTP] U.S. Food and Drug Administration [FDA] Tox21 Assay Overview: Nuclear steroid hormone receptors are involved in many biological processes including inflammatory responses, cell proliferation, and apoptosis. Environmental factors or compounds disrupting these nuclear receptor pathways and gene expression may promote susceptibility to immunotoxicants and autoimmune diseases. One important group of these expression factors are the retinoid-related orphan receptors. To assess compounds that may interfere with the retinoid-related orphan receptor gamma (ROR-gamma) transcription factor, a cell-based luciferase assay was used. The CHO cell-based assay utilizes a TET-inducible ROR expression factor and ROR response element-LUC reporter gene. Reporter gene activity was induced using Doxycycline Hyclate and measured after 16 hr incubation. Tet-on ROR gamma CHO cells were used to screen against the Tox21 10K compound library for ROR gamma antagonists by quantification of decreased reporter gene activity in terms of decreased luminescence.
Tox21 Assay Protocol Summary: Tet-on ROR gamma CHO cells were dispensed at 1,000 cells in 4 uL of culture medium per well into white wall/solid bottom 1536-well plates using a Multidrop Combi (Thermo Scientific, Waltham, MA) dispenser. Following incubation at 37 C and 5% CO2 for 4 hr, 23 nL of compounds dissolved in DMSO, positive controls or DMSO only were transferred by a Pintool station (Kalypsys, San Diego, CA) and after 2 hr incubation at 37 C, one ul of 1 uM (final concentration) of Doxycycline Hyclate was added to all the wells by using a Flying Reagent Dispenser (FRD) (Aurora Discovery, San Diego, CA). After 16 hr incubation at 37 C and 5% CO2, 5 uL of ONE-Glo reagent (Promega Corporation, Madison, WI) was added to each assay plate using FRD. After 30 min incubation at room temperature, luminescence was quantified on a ViewLux plate reader (Perkin Elmer, Waltham, MA).
On the % scale 0 is the no-effect control and ±100 the full control effect; potency means the concentration at half of the fitted maximal effect.

SMILES	Potency	activity change, negative = inhibition [%]
COc1ccc(C(c2ccc(OC)cc2)C(Cl)(Cl)Cl)cc1	48.3 µM (active)	–
Nc1ccc([N+](=O)[O-])cc1	–	20.3
CC(c1ccccc1)(c1ccc(O)cc1)c1ccc(O)cc1	48.6 µM (active)	–
O=C(c1ccccc1)C(Cl)Cl	27.3 µM (active)	–
O=C(Nc1ccccc1-c1ccc(Cl)cc1)c1cccnc1Cl	–	-13.6
Cc1nnc2n1-c1sc(CCc3ccc(CC(C)C)cc3)cc1C(c1ccccc1Cl)=NC2C (stereo unspecified)	29.8 µM (active)	–
COc1cc(OC)c(OC)cc1C=O	–	12.2
CN1CSC(=S)N(C)C1	964 nM (active) and 2.16 µM (active)	–
CCN(CC)C(=O)Cl	–	-9.38
CO/C=C(/C(=O)OC)c1ccccc1Oc1cc(Oc2ccccc2C#N)ncn1	0.581 µM (active)	–
Cc1cc(C)c(C(=O)P(=O)(c2ccccc2)c2ccccc2)c(C)c1	61.1 µM (active)	–
